# Measurements: PubChem BioAssay
# The source made the active and inactive calls. The rule behind the calls is not given here.
# Target: Pantothenate synthetase (Mycobacterium tuberculosis (strain ATCC 25618 / H37Rv)) (UniProt P9WIL5)
# Test: Coupled enzyme confirmation of inhibitors against recombinant Mtb PanC (AID 375);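 note: 0% = full reaction with vehicle and 100% = no enzyme background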
# Details: coupled enzyme assay; at 10 µM, active compounds read high
# Pantothenate synthetase (Mycobacterium tuberculosis (strain ATCC 25618 / H37Rv)), sequence (P9WIL5 whole entry, looked up): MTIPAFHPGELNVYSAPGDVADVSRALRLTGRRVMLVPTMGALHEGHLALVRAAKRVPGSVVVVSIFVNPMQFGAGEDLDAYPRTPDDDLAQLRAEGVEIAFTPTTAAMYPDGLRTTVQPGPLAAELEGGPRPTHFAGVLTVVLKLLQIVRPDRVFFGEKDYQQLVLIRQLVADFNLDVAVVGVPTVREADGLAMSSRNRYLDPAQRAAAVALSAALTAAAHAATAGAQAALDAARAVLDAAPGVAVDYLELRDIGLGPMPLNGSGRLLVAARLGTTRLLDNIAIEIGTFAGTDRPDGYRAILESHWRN
row,SMILES,inhibition
1,CCOC(=O)C1CCCN(c2c(NCc3ccco3)c(=O)c2=O)C1 (stereo not given),0% (inactive)
2,CCn1c(C(=O)N2CCC(C(=O)N3CCN(c4ccccn4)CC3)CC2)cc2sccc21,7% (inactive)
3,CC(=O)Nc1ccc(-c2nn[nH]n2)cc1Cl,0% (inactive)
4,COc1ccc(Nc2nc(OC)nc(N3CCN(c4ccc(OC)cc4)CC3)n2)cc1,1% (inactive)
5,COc1ccc(-c2onc(C)c2-c2ccccc2)c(O)c1,3% (inactive)
6,NS(=O)(=O)c1ccc(C(=O)O)cc1,0% (inactive)
7,CCCc1[nH]nc2c1C(c1cccc(OC(=O)c3ccco3)c1)C(C#N)=C(N)O2 (stereo not given),1% (inactive)
8,Cc1cn([C@H]2C=C[C@@H](CO)O2)c(=O)[nH]c1=O,0% (inactive)
9,CCOC(=O)N1CCN(c2cc(=O)n(-c3cccc(Br)c3)c(=O)[nH]2)CC1,0% (inactive)
10,Cc1ccc(S(=O)(=O)N2CCN(C(=O)N3CCOCC3)C2c2ccc(N(C)C)cc2)cc1 (stereo not given),0% (inactive)
11,Cc1ccc(C2Nc3ccccc3-c3nc4ccccc4n32)o1 (stereo not given),0% (inactive)
12,CCCCN(C)Cc1c(O)ccc2c(-c3ccccc3)cc(=O)oc12,1% (inactive)
13,O=C(CSc1nnc(CNC(=O)c2cccs2)o1)NCCc1ccccc1,0% (inactive)
14,Cc1ccc(NC(=O)CN2CC(C)SC2=NC2CCCCC2)cc1 (stereo not given),6% (inactive)
15,CCC(C)(C)NC(=O)CN(Cc1ccc2c(c1)OCO2)C(=O)CCC(=O)Nc1ccccn1,3% (inactive)
16,Cc1cc(NC(=O)CSc2nc3c(c(-c4cccnc4)c2C#N)CCC3)no1,0% (inactive)
17,CCOc1ccc(OCCCCN(C)C)cc1,2% (inactive)
18,Cc1cc(Oc2ccc(Cl)cc2)nc(-c2ccccc2O)n1,7% (inactive)
19,O=C(CN(c1ccc(F)cc1)S(=O)(=O)c1ccc2c(c1)OCCO2)Nc1cccnc1,0% (inactive)
20,CCC(C)Nc1nc2c(c(=O)n(C)c(=O)n2C)n1Cc1ccc(F)cc1 (stereo not given),3% (inactive)

row,SMILES,inhibition
1,CCCn1c2ccccc2c2nnc(SCC(=O)OCC)nc21,6% (inactive)
2,CCSc1nnc(N2C(=O)CC(c3ccsc3)C3=C2CC(C)(C)CC3=O)s1 (stereo not given),0% (inactive)
3,N#CC1=C(SCC(=O)c2cc3ccccc3oc2=O)NC(=O)C(C#N)C12CCCC2 (stereo not given),0% (inactive)
4,COC(=O)c1ccc2ncccc2c1,0% (inactive)
5,CCOC(=O)Nc1ccc2c(c1)N(C(=O)OCCN(C)C)c1ccccc1CC2,3% (inactive)
6,COc1cccc(C2CC(c3ccccc3)n3ncnc3N2)c1 (stereo not given),8% (inactive)
7,COc1cccc(C(c2nnnn2CCc2ccccc2)N2CCN(c3ccccc3)CC2)c1OC (stereo not given),0% (inactive)
8,O=C(c1ccc(COc2c(F)c(F)c(F)c(F)c2F)o1)N1CCOCC1,4% (inactive)
9,CC(=O)Nc1nc(=S)ss1,6% (inactive)
10,Cc1ccccc1NS(=O)(=O)c1ccc(NC(=O)c2ccco2)cc1,0% (inactive)
11,CN(C)S(=O)(=O)c1ccc(C(=O)NCc2cccs2)cc1,4% (inactive)
12,COc1cc2c(cc1OC)C(c1ccc(C)o1)CC(=O)N2 (stereo not given),3% (inactive)
13,COc1ccc(-c2c(C(F)(F)F)oc3c(CN4CCN(C)CC4)c(O)ccc3c2=O)cc1,4% (inactive)
14,CC1(C)Cc2noc(N)c2C(C)(C)N1OC(=O)c1cccs1,0% (inactive)
15,COc1cc(C2C(C#N)=C(N)OC3=C2C(=O)CCC3)ccc1OC(=O)N1CCOCC1 (stereo not given),0% (inactive)
16,Cn1c(-c2ccc(C(C)(C)C)cc2)n[nH]c1=S,0% (inactive)
17,Cc1cc(C)n(CC(=O)n2c3c(c4ccccc42)CCCC3)n1,2% (inactive)
18,CC1Cc2ccccc2N1C(=O)CSc1nnc2n1C(C)(C)Cc1ccccc1-2 (stereo not given),0% (inactive)
19,CCOC(=O)N1CCC(N(C(=O)Nc2cccc(OC)c2)C(C)CC)CC1 (stereo not given),0% (inactive)
20,COc1ccc(C(CNC(=O)c2cc(C)oc2C)N2CCOCC2)cc1 (stereo not given),0% (inactive)
